Measured values reported in PubChem BioAssay (NCATS).
Records with an inconclusive call do not appear. Active and inactive are the calls of the source. The call rests on the fitted dose curve; in most records, active means well fitted curve in the direction sought with a large enough effect; inconclusive means small, poorly fitted or top-dose-only effect, or another doubt; inactive means no such curve, though single readings can be large; an effect the other way counts as inactive or inconclusive.

Assays:
[1] = qHTS of pediatric cancer cell lines to identify multiple opportunities for drug repurposing: Primary screen for control Hh wild type fibroblast cells (AID 1347106); conditions: Hh wild-type fibroblast viability, CellTiter-Glo luminescence, 48 h; series mostly up to 46 µM;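 further: a drop in luminescence marks cytotoxicity and a rise apparent proliferation; nearly all actives have a fitted effect of over 55% in size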
In short: (§1)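 Viability after 48 h compound treatment at 37C, 500-1,000 cells/well, read as ATP luminescence with CellTiter-Glo. Primary screens used 11-point (MIPE, 0.78 nM-46 µM) or 8-point (NPC, 0.59 nM-46 µM) final concentrations; follow-up screens used 11-point dilutions.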

[2] = qHTS of pediatric cancer cell lines to identify multiple opportunities for drug repurposing: Primary screen for Rh30 cells (AID 1347107); conditions: Rh30 rhabdomyosarcoma viability, CellTiter-Glo luminescence, 48 h; series mostly up to 46 µM; further: nearly all actives have a fitted effect of over 75% in size
In short: as §1

[3] = qHTS of pediatric cancer cell lines to identify multiple opportunities for drug repurposing: Primary screen for Rh41 cells (AID 1347108); conditions: Rh41 rhabdomyosarcoma viability, CellTiter-Glo luminescence, 48 h; series mostly up to 46 µM;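 further: luminescence drop marks cytotoxic hits; nearly all actives have a fitted effect of over 70% in size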
In short: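 Viability was measured as metabolically active cells after 48 hours of treatment, read by CellTiter-Glo luminescence. Compounds were tested at multiple final concentrations, giving concentration-response curves.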

Measured: outcome

CC1(C)S[C@@H]2[C@H](NC(=O)C(C(=O)O)c3ccccc3)C(=O)N2[C@H]1C(=O)O (stereo not given in full)
inactive: all assays above

CC(C)=CCC[C@@](C)(O)[C@H]1CC=C(C)CC1
inactive: all assays above

O=C(O)c1ccccc1C(=O)Nc1ccc(S(=O)(=O)Nc2nccs2)cc1
inactive: all assays above

CC[C@H](C)[C@H](N)C(=O)O
inactive: all assays above

Cc1cccc(C)c1NC(=O)CC12CCCN1CCC2
inactive: all assays above

Cc1ccccc1N=Nc1ccc(N=Nc2c(O)ccc3ccccc23)c(C)c1
inactive: all assays above

Cn1c(=O)c2c(ncn2CCO)n(C)c1=O
inactive: all assays above

O=C(O)[C@@H]1[C@H]2C[C@H]3c4[nH]c5ccccc5c4CCN3C[C@@H]2CC[C@@H]1O
inactive: all assays above

O=C(O)C(S)C(S)C(=O)O (stereo not given)
inactive: all assays above

Cc1cc(OI)c(C(C)C)cc1-c1cc(C(C)C)c(OI)cc1C
inactive: all assays above

NC(=O)NC1NC(=O)NC1=O (stereo not given)
inactive: all assays above

Cc1c(C)c2c(c(C)c1OC(=O)c1cccnc1)CC[C@@](C)(CCC[C@H](C)CCC[C@H](C)CCCC(C)C)O2
inactive: all assays above

CCCCCCCC(=O)OCC(COC(=O)CCCCCCC)OC(=O)CCCCCCC
inactive: all assays above

COc1ccccc1OCC(O)CO (stereo not given)
inactive: all assays above

O=C(NCC(O)CO)c1c(I)c(C(=O)NCC(O)CO)c(I)c(N(CCO)C(=O)CO)c1I (stereo not given)
inactive: all assays above
